Laboratory results reported in PubChem BioAssay (Tox21).
Values joined by “and” are separate entries in the source; they are usually repeats but may differ in a detail not shown here. Equal values may be shown once. Results filed as inconclusive are left out. Where a call stands in place of a potency, no number is given. Active and inactive are the calls of the source. Unless noted, calls follow the shape of the dose curve; as a rule, active = well fitted curve in the direction sought with a large enough effect in the repeat runs; inconclusive = weak or mixed curves; inactive = no such curve, though single readings can be large; an effect the other way counts as inactive or inconclusive.

Experiments:
[1] = qHTS assay to identify small molecule agonists of the estrogen receptor alpha (ER-alpha) signaling pathway in the presence of an antagonist - cell viability counter screen (AID 1259386);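 also: cells exposed to compounds for 22 h at 37 °C before the viability read; nearly all actives have a fitted effect of over 30% in size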; also: potency is read from the fitted curve at half-maximal effect
In short: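 The test measures whether compounds kill ER-alpha reporter cells (VM7Luc4E2) under antagonist co-treatment (ICI-182,780, 10.0nM). Fluorescence from CellTiter-Fluor is read after a 22hr exposure.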

[2] = target: Progesterone receptor (Homo sapiens) (UniProt P06401); assay: qHTS assay to identify small molecule agonists of the progesterone receptor (PR) signaling pathway (AID 1346784; calls by dose curve; also: nearly all actives have a fitted effect of over 30% in size)
In short: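 PR-UAS-bla HEK 293T cells carrying a UAS-driven beta-lactamase reporter were seeded in medium with 2% charcoal-stripped FBS, preincubated 6 hr at 37C, then exposed to compounds in DMSO for 16 hr; agonism was read by LiveBLAzer B/G FRET fluorescence.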

[3] = target: Progesterone receptor (Homo sapiens) (UniProt P06401); assay: qHTS assay to identify small molecule antagonists of the progesterone receptor (PR) signaling pathway (AID 1346795; active = well fitted inhibition curve with a large enough effect in the signal ratio in the repeat runs, not every such curve was filed as active; the % refers to the signal ratio; also: potency is read from the fitted curve at half-maximal effect)
In short: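 PR-UAS-bla HEK293T cells carrying a UAS-driven beta-lactamase reporter were plated in medium with 2% charcoal-stripped FBS and rested 6 hr at 37C. Compounds were added with 1 nM R5020 (final) for 16 hr, then FRET substrate loaded 2 hr at room temperature.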

[4] = qHTS assay to identify small molecule antagonists of the progesterone receptor (PR) signaling pathway - cell viability counter screen (AID 1346798); also: series mostly up to about 92 µM; nearly all actives have a fitted effect of over 50% in size
In short: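 PR-UAS-bla HEK293T cells in medium with 2% charcoal-stripped FBS were treated with compounds plus R5020 for 16 hr at 37C. Cell viability was then read by CellTiter-Glo luminescence after 30 min at room temperature in the same wells.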

[5] = qHTS assay to identify small molecule agonists of the progesterone receptor (PR) signaling pathway - cell viability counter screen (AID 1346799; calls by dose curve; also: nearly all actives have a fitted effect of over 45% in size)
In short: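 PR-UAS-bla HEK293T cells, 3,000 per well in medium with 2% charcoal-stripped FBS, were preincubated 6 hr at 37C, then exposed to compounds for 16 hr; viability was read as CellTiter-Glo luminescence after 30 min at room temperature.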

[6] = qHTS assay to identify small molecule antagonists of the TGF-beta/Smad signaling pathway - cell viability counter screen (AID 1346824); also: nearly all actives have a fitted effect of over 50% in size
In short: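 SBE-bla HEK 293T cells were plated overnight at 37 C, then given compounds in DMSO plus TGF-beta1 (added as 0.25 ng/mL solution) for 5 hr. After the bla read, CellTiter-Glo was added to the same wells and luminescence read after 30 min at room temperature.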

[7] = qHTS assay to identify small molecule agonists of the TGF-beta/Smad signaling pathway - cell viability counter screen (AID 1346829); also: top concentration of the series differs between compounds; nearly all actives have a fitted effect of over 45% in size
In short: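 CellTiter-Glo luminescence readout; SBE-bla HEK 293T cells, overnight plating, compound 5 hr at 37 C/5% CO2, then bla substrate 2 hr RT, then CellTiter-Glo 30 min RT.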

[8] = qHTS assay to identify small molecule agonists of the TGF-beta/Smad signaling pathway (AID 1346859; active = well fitted activation curve with a large enough effect in the signal ratio in the repeat runs, not every such curve was filed as active; the % refers to the signal ratio; also: series mostly up to about 77 µM)
In short: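 HEK 293T cells stably carrying a beta-lactamase reporter driven by the Smad binding element were seeded overnight, exposed to DMSO-dissolved compounds for 5 hr at 37 C, 5% CO2, then loaded with FRET substrate for 2 hr at room temperature.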

[9] = target: Thyrotropin-releasing hormone receptor (Homo sapiens) (UniProt P34981); assay: qHTS assay to identify small molecule antagonists of the thyrotropin-releasing hormone receptor (TRHR) signaling pathway (AID 1346877; active = well fitted inhibition curve with a large enough effect in the repeat runs, not every such curve was filed as active; also: series mostly up to about 51 µM)
In short: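 Overnight-plated (18 h, 37 °C) HEK293 cells expressing TRHR were dye-loaded 2 h, treated with compound, then stimulated with TRH at 1 nM final. Fluorescence intensity was captured every second for 3 min.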

[10] = target: Thyrotropin-releasing hormone receptor (Homo sapiens) (UniProt P34981); assay: qHTS assay to identify small molecule agonists of the thyrotropin-releasing hormone receptor (TRHR) signaling pathway (AID 1346891; calls by dose curve; also: series mostly up to about 58 µM)
In short: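 TRHR-expressing HEK293 cells were plated 18 h at 37 °C/5% CO2, loaded with calcium dye 2 h at 37 °C, then given compound in DMSO; fluorescence was read kinetically for 3 min at 1 s intervals.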

Sequence of Thyrotropin-releasing hormone receptor (Homo sapiens) (P34981 whole entry, looked up): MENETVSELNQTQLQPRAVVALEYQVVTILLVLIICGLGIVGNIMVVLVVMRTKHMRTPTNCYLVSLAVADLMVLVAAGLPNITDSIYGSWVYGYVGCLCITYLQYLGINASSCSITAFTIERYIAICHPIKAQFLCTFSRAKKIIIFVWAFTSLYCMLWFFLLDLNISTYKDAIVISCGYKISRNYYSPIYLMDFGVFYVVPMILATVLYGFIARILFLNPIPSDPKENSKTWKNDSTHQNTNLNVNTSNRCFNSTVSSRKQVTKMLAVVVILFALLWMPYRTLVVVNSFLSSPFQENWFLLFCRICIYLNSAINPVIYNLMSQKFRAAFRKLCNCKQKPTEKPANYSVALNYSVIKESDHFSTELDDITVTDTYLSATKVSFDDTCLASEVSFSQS
Sequence of Progesterone receptor (Homo sapiens) (P06401 whole entry, looked up): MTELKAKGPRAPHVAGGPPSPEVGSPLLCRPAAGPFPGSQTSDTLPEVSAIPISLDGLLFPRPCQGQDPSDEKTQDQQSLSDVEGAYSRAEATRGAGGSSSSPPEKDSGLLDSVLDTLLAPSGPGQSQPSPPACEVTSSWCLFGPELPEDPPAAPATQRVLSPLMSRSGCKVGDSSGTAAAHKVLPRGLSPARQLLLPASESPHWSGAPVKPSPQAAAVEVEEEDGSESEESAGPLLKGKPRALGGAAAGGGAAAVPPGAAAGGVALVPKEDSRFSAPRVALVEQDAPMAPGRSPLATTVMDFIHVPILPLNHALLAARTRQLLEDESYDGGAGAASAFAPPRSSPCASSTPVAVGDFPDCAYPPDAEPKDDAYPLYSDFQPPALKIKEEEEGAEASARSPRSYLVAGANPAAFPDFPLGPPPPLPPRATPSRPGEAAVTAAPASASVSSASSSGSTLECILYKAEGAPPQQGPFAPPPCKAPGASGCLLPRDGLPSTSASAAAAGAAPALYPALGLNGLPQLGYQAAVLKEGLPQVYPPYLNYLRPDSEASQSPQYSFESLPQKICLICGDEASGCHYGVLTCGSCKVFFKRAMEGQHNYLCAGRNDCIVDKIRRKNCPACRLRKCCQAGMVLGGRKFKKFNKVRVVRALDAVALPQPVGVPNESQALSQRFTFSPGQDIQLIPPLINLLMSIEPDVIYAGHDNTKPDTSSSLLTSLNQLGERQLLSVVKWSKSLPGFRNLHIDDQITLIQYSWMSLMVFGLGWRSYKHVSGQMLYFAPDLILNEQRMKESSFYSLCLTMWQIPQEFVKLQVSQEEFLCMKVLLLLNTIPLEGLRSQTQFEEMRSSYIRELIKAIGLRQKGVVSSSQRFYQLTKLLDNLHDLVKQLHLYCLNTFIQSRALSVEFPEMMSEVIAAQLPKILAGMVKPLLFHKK

| SMILES | Potency [1] | Potency [2] | Potency [3] | Potency [4] | Potency [5] | Potency [6] | Potency [7] | outcome [8] | Potency [9] | Potency [10] |
| --- | --- | --- | --- | --- | --- | --- | --- | --- | --- | --- |
| O=C1NS(=O)(=O)c2ccccc21 | inactive | inactive | inactive | inactive | inactive | inactive | inactive | inactive | inactive | inactive |
| Cc1ncc([N+](=O)[O-])n1C | inactive | inactive | inactive | inactive | inactive | inactive | inactive | inactive | inactive | inactive |
| CCOc1ccc(NC(C)=O)cc1 | inactive | inactive | inactive | inactive | inactive | inactive | inactive | – | inactive | inactive |
| CCCCOC(=O)c1ccc(O)cc1 | inactive | inactive | 27.6 µM (active) and 27.3 µM (active) and 26.6 µM (active) | inactive | inactive | inactive | inactive | – | inactive | inactive |
| NC1CCCCC1 | inactive | inactive | inactive | inactive | inactive | inactive | inactive | – | inactive | inactive |
| Cc1cc(=O)oc2cc(O)ccc12 | inactive | inactive | inactive | inactive | inactive | inactive | inactive | – | inactive | inactive |
| CC12CCC(CC1)C(C)(C)O2 | inactive | inactive | inactive | inactive | inactive | inactive | inactive | – | inactive | inactive |
| O=S1(=O)OC(c2ccc(O)cc2)(c2ccc(O)cc2)c2ccccc21 | 19.3 µM (active) and 17.2 µM (active) and 13.3 µM (active) | inactive | inactive | inactive | inactive | inactive | inactive | inactive | inactive | inactive |
